Source: PubChem BioAssay AID1159580 (chemical genetic matrix, 2015)
The campaign covered roughly 5,500 compounds. About 2,000 (36%) were called active. Not shown: some 18% with an inconclusive outcome. Cut-off read from the data, not from the text of the source: active = normalized growth mostly below about 0.91 (no sharp cut-off); inconclusive = no clear call, values can overlap the other calls; inactive = mostly above about 0.92. The list shows a part of the results.

Assay: chemical genetic growth profiling, strain panel (AID 1159580);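 note: tested at 20 µM; growth read once vehicle control cultures reached saturation at 30 °C; 1 = growth at the plate median or of vehicle wells; lower values mean less growth of the strain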
Settings: growth OD
[1] = S. cerevisiae deletion strains, locus YMR307W, strain GAS1, active compounds read low

Measured: normalized growth

CCC1(O)CC2CN(CCc3c([nH]c4ccccc34)[C@@](C(=O)OC)(c3cc4c(cc3OC)N(C)C3[C@]45CCN4CC=C[C@@](CC)([C@@H](OC(C)=O)[C@]3(O)C(=O)OC)[C@H]45)C2)C1 (some centres undefined)
inactive: S. cerevisiae deletion strains, locus YAL040C, strain CLN3, active compounds read low 1 | S. cerevisiae deletion strains, locus YCL061C, strain MRC1 (second series), active compounds read low 1 | S. cerevisiae deletion strains, locus YDR150W, strain NUM1, active compounds read low 1.01 | S. cerevisiae deletion strains, locus YDR363W, strain ESC2, active compounds read low 0.993 | S. cerevisiae deletion strains, locus YER002W, strain NOP16, active compounds read low 1.06 | S. cerevisiae deletion strains, locus YMR263W, strain SAP30, active compounds read low 0.996 | [1] 0.985 | S. cerevisiae deletion strains, locus YNL175C, strain NOP13, active compounds read low 1.02 | S. cerevisiae deletion strains, locus YNL197C, strain WHI3, active compounds read low 1.03 | S. cerevisiae deletion strains, locus YNL224C, strain SQS1, active compounds read low 1.04 | S. cerevisiae deletion strains, locus YOR083W, strain WHI5 (second series), active compounds read low 1.07 | S. cerevisiae deletion strains, locus YPL055C, strain LGE1, active compounds read low 1.01 | S. cerevisiae deletion strains, locus YPL241C, strain CIN2, active compounds read low 0.994

CC(=O)Oc1c(Cl)c(C)c2c(c1Cl)OC(=O)c1c(C)c(Cl)c(OC(C)=O)c(Cl)c1O2
active: S. cerevisiae deletion strains, locus YAL013W, strain DEP1, active compounds read low 0.895 | S. cerevisiae deletion strains, locus YBR021W, strain FUR4, active compounds read low 0.851 | S. cerevisiae deletion strains, locus YCL029C, strain bik1, active compounds read low 0.853 | S. cerevisiae deletion strains, locus YDL192W, strain arf1, active compounds read low 0.825 | S. cerevisiae deletion strains, locus YDR101C, strain arx1, active compounds read low 0.883 | S. cerevisiae deletion strains, locus YDR162C, strain NBP2, active compounds read low 0.799 | S. cerevisiae deletion strains, locus YDR502C, strain sam2, active compounds read low 0.878 | S. cerevisiae deletion strains, locus YER155C, strain BEM2, active compounds read low 0.91 | S. cerevisiae deletion strains, locus YGL078C, strain dbp3, active compounds read low 0.856 | S. cerevisiae deletion strains, locus YGL086W, strain mad1, active compounds read low 0.899 | S. cerevisiae deletion strains, locus YGR229C, strain SMI1, active compounds read low 0.65 | S. cerevisiae deletion strains, locus YGR252W, strain gcn5, active compounds read low 0.693 | S. cerevisiae deletion strains, locus YKL009W, strain mrt4, active compounds read low 0.678 | S. cerevisiae deletion strains, locus YKL085W, strain MDH1 (second series), active compounds read low 1.39 [resistant] | S. cerevisiae deletion strains, locus YKL085W, strain MDH1, active compounds read low 1.39 [resistant] | S. cerevisiae deletion strains, locus YKR001C, strain vps1, active compounds read low 0.682 | S. cerevisiae deletion strains, locus YLR268W, strain sec22, active compounds read low 0.847 | S. cerevisiae deletion strains, locus YLR418C, strain cdc73, active compounds read low 0.756 | S. cerevisiae deletion strains, locus YML032C, strain rad52, active compounds read low 0.853 | S. cerevisiae deletion strains, locus YMR223W, strain ubp8, active compounds read low 0.886 | S. cerevisiae deletion strains, locus YNL067W, strain RPL9B, active compounds read low 0.846 | S. cerevisiae deletion strains, locus YNL153C, strain GIM3, active compounds read low 0.858 | S. cerevisiae deletion strains, locus YNL298W, strain CLA4, active compounds read low 0.866 | S. cerevisiae deletion strains, locus YNL307C, strain MCK1, active compounds read low 0.771 | S. cerevisiae deletion strains, locus YNR052C, strain pop2, active compounds read low 0.754 | S. cerevisiae deletion strains, locus YOL147C, strain pex11, active compounds read low 0.916 | S. cerevisiae deletion strains, locus YOR144C, strain elg1, active compounds read low 0.903 | S. cerevisiae deletion strains, locus YOR184W, strain ser1, active compounds read low 0.652 | S. cerevisiae deletion strains, locus YPR163C, strain tif3, active compounds read low 0.736 | S. cerevisiae deletion strains, strain wtn01, active compounds read low 0.856
inactive: S. cerevisiae deletion strains, locus YBR229C, strain ROT2, active compounds read low 1.02 | S. cerevisiae deletion strains, locus YDL035C, strain GPR1, active compounds read low 0.86 | S. cerevisiae deletion strains, locus YDL074C, strain BRE1, active compounds read low 0.79 | S. cerevisiae deletion strains, locus YDL101C, strain DUN1, active compounds read low 0.946 | S. cerevisiae deletion strains, locus YDL185W, strain tfp1, active compounds read low 1 | S. cerevisiae deletion strains, locus YDR318W, strain mcm21, active compounds read low 0.946 | S. cerevisiae deletion strains, locus YDR388W, active compounds read low 0.932 | S. cerevisiae deletion strains, locus YEL061C, strain CIN8, active compounds read low 1.02 | S. cerevisiae deletion strains, locus YER110C, active compounds read low 0.992 | S. cerevisiae deletion strains, locus YER167W, strain BCK2, active compounds read low 0.985 | S. cerevisiae deletion strains, locus YGL248W, strain PDE1, active compounds read low 0.926 | S. cerevisiae deletion strains, locus YGR135W, strain pre9, active compounds read low 0.912 | S. cerevisiae deletion strains, locus YHR030C, strain SLT2, active compounds read low 0.922 | S. cerevisiae deletion strains, locus YHR079C, strain IRE1 (second series), active compounds read low 1.01 | S. cerevisiae deletion strains, locus YHR094C, strain hxt1, active compounds read low 1.01 | S. cerevisiae deletion strains, locus YHR129C, strain ARP1, active compounds read low 0.925 | S. cerevisiae deletion strains, locus YHR200W, strain rpn10, active compounds read low 0.966 | S. cerevisiae deletion strains, locus YIL066C, strain RNR3, active compounds read low 0.965 | S. cerevisiae deletion strains, locus YIL073C, strain SPO22, active compounds read low 1.03 | S. cerevisiae deletion strains, locus YIL125W, strain kgd1, active compounds read low 1.02 | S. cerevisiae deletion strains, locus YIR030C, strain dcg1, active compounds read low 0.934 | S. cerevisiae deletion strains, locus YJL095W, strain BCK1, active compounds read low 0.802 | S. cerevisiae deletion strains, locus YJL134W, strain LCB3, active compounds read low 1.04 | S. cerevisiae deletion strains, locus YJL168C, strain set2, active compounds read low 1.01 | S. cerevisiae deletion strains, locus YJL187C, strain SWE1 (second series), active compounds read low 0.913 | S. cerevisiae deletion strains, locus YJR043C, strain POL32, active compounds read low 0.921 | S. cerevisiae deletion strains, locus YLR039C, strain RIC1, active compounds read low 0.715 | S. cerevisiae deletion strains, locus YLR058C, strain SHM2, active compounds read low 0.967 | S. cerevisiae deletion strains, locus YLR102C, strain apc9, active compounds read low 1.01 | S. cerevisiae deletion strains, locus YLR262C, strain YPT6, active compounds read low 0.642 | S. cerevisiae deletion strains, locus YLR330W, strain CHS5, active compounds read low 0.922 | S. cerevisiae deletion strains, locus YLR342W, strain FKS1 (second series), active compounds read low 0.828 | S. cerevisiae deletion strains, locus YLR371W, strain rom2, active compounds read low 1.01 | S. cerevisiae deletion strains, locus YML016C, strain PPZ1, active compounds read low 1.02 | S. cerevisiae deletion strains, locus YML124C, strain tub3, active compounds read low 1.02 | S. cerevisiae deletion strains, locus YMR078C, strain ctf18, active compounds read low 0.985 | [1] 0.613 | S. cerevisiae deletion strains, locus YNL233W, strain BNI4, active compounds read low 0.934 | S. cerevisiae deletion strains, locus YNL250W, strain rad50, active compounds read low 0.98 | S. cerevisiae deletion strains, locus YNL271C, strain bni1, active compounds read low 0.993 | S. cerevisiae deletion strains, locus YNL322C, strain KRE1, active compounds read low 1.02 | S. cerevisiae deletion strains, locus YOL006C, strain TOP1, active compounds read low 0.734 | S. cerevisiae deletion strains, locus YOL012C, strain htz1 1.44 | S. cerevisiae deletion strains, locus YOR061W, strain CKA2, active compounds read low 0.988 | S. cerevisiae deletion strains, locus YOR069W, strain VPS5, active compounds read low 0.972 | S. cerevisiae deletion strains, locus YOR136W, strain idh2, active compounds read low 0.976 | S. cerevisiae deletion strains, locus YOR316C, strain cot1, active compounds read low 1.01 | S. cerevisiae deletion strains, locus YPR119W, strain clb2, active compounds read low 1.01 | S. cerevisiae deletion strains, locus YPR141C, strain kar3, active compounds read low 1.07 | S. cerevisiae deletion strains, locus YPR167C, strain met16, active compounds read low 0.942 | S. cerevisiae strains, strain wild type, active compounds read low 0.977
